# The full list was thinned out, with hits kept by preference.
# PL synth Enamine: animal cell phospholipid biosynthesis inhibition, Enamine screen. ZR-82 CHO cells, pyrene fatty acid UV survival, CellTiter Blue; peroxisome-deficient CHO-K1 mutant line; plus DGAT-1, DGAT-2 and ACAT inhibitors. calls only at 10 µM. hit rate 0.4% among 20,000. AID 1347385;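 active = cell survival signal 2 SD away from solvent-only control wells, confirmed on one or two retests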;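 note: 3 h compound exposure then viability read about one day after UV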
# Calls only; . = inactive; + = active, no number.
SMILES,PL synth Enamine
O=[N+]([O-])c1ccc(N=Nc2c(O)[nH]c3ccc(Br)cc23)cc1,+
NC(=O)NC(=O)CSc1ncnc2sc3c(c12)CCC3,.
Cc1[nH]c2ccccc2c1N=Nc1ccccc1F,.
Cc1cc(C(=O)CSc2nnnn2Cc2cccs2)c(C)n1-c1ncn[nH]1,.
CN=c1scc(-c2ccccc2)n1/N=C/c1ccc2c(c1)OCCO2,.
CC1(C)Oc2ccccc2C2CC(c3ccc(-c4ccccc4)cc3)=NN21 (stereo not drawn),.
COc1ccccc1N=Nc1c(O)ccc2ccccc12,.
O=C1NC2(Oc3ccccc3C3CC(c4ccccc4)=NN32)/C(=C/c2cccc(OCc3ccccc3)c2)S1 (stereo not drawn),+
CN1/C(=C2\C=NN(c3ccccc3)P2(=O)Nc2ccc([N+](=O)[O-])cc2)C(C)(C)c2ccccc21 (stereo not drawn),+
O=P1(NCCCN2CCOCC2)C=C(c2ccccc2)SC(c2ccccc2)=C1,.
COc1cc(-c2csc(=Nc3ccc(Cl)cc3)n2CC2CCCO2)cc(OC)c1OC (stereo not drawn),.
O=C1Nc2ccc(Br)cc2C1=C(c1nc2ccccc2s1)c1nc2ccccc2s1,+
CCCn1c(SCC(=O)NCCN2C(=O)CSC2=O)n[nH]c1=O,.
O=C1NC2(Oc3ccc(Br)cc3C3CC(c4ccccc4)=NN32)/C(=C/c2ccccc2)S1 (stereo not drawn),+
C/C(=N\NS(=O)(=O)c1ccc(C)cc1)c1ccc2c(c1)OCCO2,.
CNS(=O)(=O)c1ccc(/C(C)=N/Nc2cc(C)c3cc(C)cc(C)c3n2)cc1,+
S=C(NN=C1C2CC3CC(C2)CC1C3)Nc1ccc(Cl)c(Cl)c1,.
Fc1ccc(OC2OCCOC2Oc2ccc(F)cc2)cc1 (stereo not drawn),.
CCOC(=O)C1=C(COC(=O)c2c(C)noc2C)NC(=O)NC1c1cccs1 (stereo not drawn),.
Cc1cc(/C=C/C(=O)O)c(C)n1C1CC1,.
CN=c1scc(-c2ccc(OC(F)F)cc2)n1/N=C/c1cc(OC)c(O)c(OC)c1,.
O=P1(NCc2ccccc2)C=C(c2ccccc2)OC(c2ccccc2)=C1,.
N=C(N)N=Nc1c(O)[nH]c2ccccc12,.
CN=c1scc(-c2ccc(OC(F)F)cc2)n1/N=C(\C)c1ccc(O)cc1O,+
Cc1ccc(N=Nc2cc(C(C)(C)C)cc(Br)c2O)cc1,+
SMILES,PL synth Enamine
CN(C(=O)/C=C/C(=O)O)C1CCCCC1,.
O=C(c1cnc(N2CCCC2)s1)c1sc2cc(Cl)cc(Cl)c2c1Cl,.
COc1ccc(N=P2(N3CCOCC3)/C(=C3\N(C)c4ccccc4C3(C)C)C=NN2c2ccccc2)cc1 (stereo not drawn),.
CC(C)(C)N/N=C/c1cc(Br)c(O)c(Br)c1,.
Brc1cc(Br)c2cccnc2c1OCc1nc2ccccc2s1,.
OCCn1c(-c2ccc(F)cc2)nc(=S)c2c1CCCC2,.
Cc1ccc(C(=NS(=O)(=O)c2ccc(C)cc2)NS(=O)(=O)c2ccc(C)cc2)cc1,.
CS(=O)(=O)c1ccc(NS(=O)(=O)c2ccccc2Br)cc1,.
NC1CCSc2ccc(F)cc21 (stereo not drawn),.
Oc1ccc2ccccc2c1C=Nc1ccc(-n2cnc3cc(N=Cc4c(O)ccc5ccccc45)ccc32)cc1,.
O=S(=O)(Nc1ccc2c(c1)CCC2)c1ccc(F)cc1,.
S=c1[nH]nc(-c2cccnc2)n1-c1ccc(Br)cc1,.
CC1C/C(=N\NC(=O)C(N)=O)CC(C)(C)C1 (stereo not drawn),.
Oc1c(-c2ccccn2)sc2ccccc12,.
Fc1ccc(NC(=S)NC2CCC(NC(=S)Nc3ccc(F)cc3)CC2)cc1 (stereo not drawn),.
O=[N+]([O-])c1ccc(N2CCNCC2)c(S(=O)(=O)N2CCOCC2)c1,.
CC(C)(C)c1cc(CC(=S)N2CCOCC2)c2c(c1)C(C)(C)CC2,.
COc1ccc(OCCCCOc2ccc(OC)cc2)cc1,.
O=P(NCc1ccccc1)(OC12CC3CC(CC(C3)C1)C2)OC12CC3CC(CC(C3)C1)C2,.
FC(F)n1c(-c2ccccc2)c(-c2ccccc2)n(C(F)F)c1=S,+
Cc1ccc(C)c(N=Nc2c(C)[nH]c3ccccc23)c1,+
C(=N\n1c(-c2ccccc2)csc1=NCCc1ccccc1)/c1c[nH]c2ccccc12,+
Clc1ccccc1NN=C1c2ccccc2-c2ccccc21,.
COc1ccc(Br)cc1/C=C1\NC(=S)NC1=O,.
NC(=O)Cc1ccc(C(=O)CSc2nnc(Cc3cccs3)n2C2CC2)s1,.
SMILES,PL synth Enamine
Nc1c2c(nn1-c1c(Cl)cc(Cl)cc1Cl)CCCn1c-2nc2ccccc2c1=O,.
O=[N+]([O-])c1ccc(C=Nc2ccccc2F)o1,.
COCCOC(=O)C1=C(C)NC(=O)NC1c1sccc1C (stereo not drawn),.
Cc1nc2sccn2c1-c1nc(-c2cc(Cl)ccc2Cl)cs1,.
Oc1[nH]c2ccc(Br)cc2c1N=Nc1ccc(Cl)c(Cl)c1,.
c1ccc2cc(OCc3nc4ccccc4[nH]3)ccc2c1,.
Cc1nn(-c2ccccc2)c(N)c1N=Nc1ccccc1OC(F)F,+
CN1/C(=C\C=Nc2c(F)c(F)c(F)c(F)c2F)C(C)(C)c2ccccc21,.
C(=N\N(c1ccccc1)c1ccccc1)/c1cn(-c2ccccc2)nc1-c1cc2ccccc2o1,.
O=S(=O)(CCN1CCN(c2ncccn2)CC1)c1cc(Cl)ccc1Cl,.
CCOC(=O)c1c(C)[nH]c(C(=O)COC(=O)c2ccc(C)s2)c1C,.
C(=N\Nc1ccc(N2CCOCC2)nn1)/C1=C(N2CCOCC2)C(=C/c2ccccc2)/CC1,.
Cc1cc(C(C)(C)C)cc(C)c1C[n+]1ccc2ccccc2c1,+
CCOC(=O)c1c(C)[nH]c(N=Nc2ccc3c(c2)OCO3)c1C,+
Nc1cc([N+](=O)[O-])ccc1NS(=O)(=O)c1ccc(Cl)cc1,.
S=C(NNc1ccnc2cc(Cl)ccc12)Nc1ccccc1Cl,+
O=C(CCCCCCCC(=O)NC1CCCCC1)NC1CCCCC1,.
O=[N+]([O-])c1ccc(N2CCN(CCO)CC2)cc1SCCO,.
COc1ccc(-n2cc(-c3ccc(Br)cc3)[n+]3c2SCCC3)cc1,.
CN1/C(=C\C=Nc2ccccc2I)C(C)(C)c2ccccc21,.
Cc1cc(C(C)(C)C)cc(C)c1CSc1ncnc2ccccc12,.
CCOC(=O)c1c(N)sc2c1CCN(C(C)C)C2,.
O=C(NCCC12CC3CC(CC(C3)C1)C2)c1ncc(Cl)c(Cl)c1Cl,.
CCCCn1c(N)c(N(CCC(C)C)C(=O)c2cc(Br)c(Br)s2)c(=O)[nH]c1=O,.
CN=c1scc(-c2ccccc2)n1/N=C/c1c[nH]c2ccccc12,.
SMILES,PL synth Enamine
Nc1ncnc(N/N=C/c2ccccn2)c1[N+](=O)[O-],.
Cc1ccc(NP(=O)(/C=C2\N(C)c3ccccc3C2(C)C)c2ccccc2)cc1C (stereo not drawn),.
CCN1C(=Cc2cc(C)[n+](CCO)c(C)c2)Sc2ccccc21,.
CC(C)(C)c1cc(C=Nc2cc(C(C)(C)C)cc(C(C)(C)C)c2O)c(O)c(C(C)(C)C)c1,.
S=C(N/N=C1\CC2CC=CC12)NC1CCCCC1 (stereo not drawn),.
FC(F)Sc1ccc(NC(=S)NC2CCC(NC(=S)Nc3ccc(SC(F)F)cc3)CC2)cc1 (stereo not drawn),.
Nc1cc(=O)[nH]c(SCC(=O)NCCN2C(=O)CSC2=O)n1,.
c1ccc2cc(OCc3nc4ccccc4s3)ccc2c1,+
FC(F)(F)c1cccc(-c2ccc(-c3nn4c(-c5ccccc5)nnc4s3)o2)c1,.
C/C=C/C=C/C(=O)OCC(=O)N1CCN(C(=O)COC(=O)/C=C/C=C/C)CC1,.

# Compound activity: PubChem, Zoeller Lab, School of Medicine, Boston University
